The structures appear in SMILES notation. Inconclusive results are not listed. Where a call stands in place of a potency, no number is given. Calls of active or inactive are those of the source. Unless noted, calls follow the shape of the dose curve; as a rule, active = well fitted cell-killing curve with a large enough effect in the repeat runs; inconclusive = weak or mixed curves; inactive = no such curve, though single readings can be large or run the other way.

Peroxisome proliferator-activated receptor delta (Homo sapiens), sequence (Q03181 whole entry, looked up): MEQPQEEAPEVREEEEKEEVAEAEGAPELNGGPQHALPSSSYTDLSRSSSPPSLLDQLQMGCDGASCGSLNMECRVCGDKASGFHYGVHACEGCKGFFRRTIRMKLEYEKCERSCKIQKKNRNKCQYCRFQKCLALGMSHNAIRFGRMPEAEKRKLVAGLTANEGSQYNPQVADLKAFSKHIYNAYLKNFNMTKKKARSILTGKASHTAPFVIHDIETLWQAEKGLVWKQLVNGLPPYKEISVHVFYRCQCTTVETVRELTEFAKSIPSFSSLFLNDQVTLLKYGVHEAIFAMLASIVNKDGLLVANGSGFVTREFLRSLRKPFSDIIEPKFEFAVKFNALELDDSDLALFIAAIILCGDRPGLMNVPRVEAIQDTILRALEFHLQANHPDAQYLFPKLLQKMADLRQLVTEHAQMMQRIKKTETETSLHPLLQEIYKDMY
Bile acid receptor (Homo sapiens), sequence (Q96RI1 whole entry, looked up): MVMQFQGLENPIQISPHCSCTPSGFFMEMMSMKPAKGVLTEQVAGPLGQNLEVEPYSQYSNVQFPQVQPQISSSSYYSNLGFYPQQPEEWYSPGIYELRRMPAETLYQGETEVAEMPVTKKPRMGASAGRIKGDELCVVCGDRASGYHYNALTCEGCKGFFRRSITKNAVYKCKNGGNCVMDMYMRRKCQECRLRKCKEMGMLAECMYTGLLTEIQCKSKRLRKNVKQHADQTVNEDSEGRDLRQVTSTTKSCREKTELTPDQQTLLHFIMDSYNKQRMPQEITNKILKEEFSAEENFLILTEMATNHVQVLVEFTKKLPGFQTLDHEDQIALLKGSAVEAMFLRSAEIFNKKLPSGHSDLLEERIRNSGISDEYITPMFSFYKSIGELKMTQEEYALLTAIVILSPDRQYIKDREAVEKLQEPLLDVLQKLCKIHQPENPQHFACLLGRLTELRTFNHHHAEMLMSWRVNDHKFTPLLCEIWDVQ

Test system in the first assay: not listed separately
Nature of the assay: qHTS assay to identify small molecule antagonists of the peroxisome proliferator-activated receptor delta (PPARd) signaling pathway - cell viability counter screen (AID 743213). Also: nearly all actives have a fitted effect of over 50% in size. Also: potency is read from the fitted curve at half-maximal effect. As to conditions: PPARd-bla HEK293H viability, CellTiter-Glo luminescence, 17 h; series mostly up to 62 µM. In short, it runs like this: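 Agonist-stimulated (L165041, 300 nM final) HEK293H PPARd UAS-bla cells are exposed to compounds for 17 h at 37 C, and ATP-based luminescence (CellTiter-Glo) from the same wells reports cytotoxicity.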
(In general: Quantitative high-throughput screening tests each substance at several concentrations.)
Turning to `CC1=CC[C@H](C(C)C)C=C1`, the Potency entry is “inactive”. For `S=C([S-])NCCNC(=S)[S-].[Mn+2]`, the Potency result was “inactive”. Take `COc1cc2nc(N3CCN(C(=O)C4COc5ccccc5O4)CC3)nc(N)c2cc1OC` (configuration not stated): the Potency entry was “inactive”. For `CCC(C)(C)CC`, the Potency is 51.3 µM (active). On the same count and under the same terms, the value for `O=C(Nc1ccc(S(=O)(=O)N2CCOCC2)cc1)c1cc(Cl)ccc1NS(=O)(=O)c1ccc(Cl)s1` was 13.3 µM (active); that for `Cc1cccc(C)c1OCC(=O)N[C@@H](Cc1ccccc1)[C@@H](O)C[C@H](Cc1ccccc1)NC(=O)[C@H](C(C)C)N1CCCNC1=O` was “inactive”. For `CCC(C)c1cc(C(C)(C)C)c(O)c(C(C)(C)C)c1` (configuration not stated), the Potency entry was “inactive”. Turning to `CCN(CC)c1ccc(C(=C2C=CC(=[N+](CC)CC)C=C2)c2cc(S(=O)(=O)O)ccc2S(=O)(=O)[O-])cc1`, the Potency entry was “inactive”. Same read-out and setting: the value for `CC(C)(CO)[N+](=O)[O-]` was “inactive”.

The target in the next assay is Peroxisome proliferator-activated receptor delta (Homo sapiens) (UniProt Q03181). Nature of the assay: qHTS assay to identify small molecule antagonists of the peroxisome proliferator-activated receptor delta (PPARd) signaling pathway (AID 743215; active = well fitted inhibition curve with a large enough effect in the signal ratio in the repeat runs, not every such curve was filed as active; the % refers to the signal ratio). As to conditions: HEK293H PPARd-UAS-bla, beta-lactamase FRET ratio, antagonist, 17 h; series mostly up to 62 µM. In outline:
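Fluorescence from cleaved LiveBLAzer B/G FRET substrate (2 h, room temperature) reports PPARd-driven beta-lactamase in HEK293H UAS-bla cells. Cells had been treated 17 h at 37 C with compound plus 300 nM final L165041.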
Consider `CCCCC(CC)CN1C(=O)C2C3C=CC(C3)C2C1=O` (configuration not stated), for which the Potency entry was “inactive”. Still for that read-out and setting: next, `c1ccc(C(O[C@H]2CCCN(CCc3ccc4c(c3)OCO4)C2)c2ccccc2)cc1`: “inactive”; `Cc1nn(C)c(Oc2ccccc2)c1/C=N/OCc1ccc(C(=O)OC(C)(C)C)cc1`: “inactive”; `CCCCC/C=C\C/C=C\CCCCCCCC(=O)NC(C)c1ccccc1` (configuration not stated): “inactive”. For the molecule `CCN(CC)CCOC(=O)C(c1ccccc1)C1CCCCC1` (configuration not stated), the Potency result is “inactive”. The same measure, in the same setting: next, `COc1ccc(S(=O)(=O)N2C(=O)[C@@](c3ccccc3OC)(N3C[C@H](O)C[C@H]3C(=O)N(C)C)c3cc(Cl)ccc32)c(OC)c1`: “inactive”; `O=C(Nc1ccc(S(=O)(=O)N2CCOCC2)cc1)c1cc(Cl)ccc1NS(=O)(=O)c1ccc(Cl)s1`: “inactive”; `Cc1cccc(C)c1OCC(=O)N[C@@H](Cc1ccccc1)[C@@H](O)C[C@H](Cc1ccccc1)NC(=O)[C@H](C(C)C)N1CCCNC1=O`: “inactive”. As to `C/C=C(/C(=C/C)c1ccc(OC(C)=O)cc1)c1ccc(OC(C)=O)cc1`, the Potency entry is “inactive”. Same read-out and setting: the value for `CCC(C)c1cc(C(C)(C)C)c(O)c(C(C)(C)C)c1` (configuration not stated) was “inactive”.

In a further assay the target is Bile acid receptor (Homo sapiens) (UniProt Q96RI1). Description: qHTS assay to identify small molecule antagonists of the farnesoid-X-receptor (FXR) signaling pathway (AID 743217; active = well fitted inhibition curve with a large enough effect in the signal ratio in the repeat runs, not every such curve was filed as active; the % refers to the signal ratio; also: potency is read from the fitted curve at half-maximal effect). As to conditions: HEK293T FXR-UAS-bla, beta-lactamase ratio, CDCA-stimulated, 16 h; series mostly up to 62.6 µM. In outline:
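FRET fluorescence after 2 h room-temperature LiveBLAzer loading gives the readout. Prior step: FXR-bla HEK 293T cells, seeded and incubated 5 h, received test compounds plus 50 uM final CDCA for 16 h at 37 °C.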
Turning to `COS(=O)(=O)C(F)(F)F`, the Potency entry was “inactive”. As for `C=C1C(=C/C=C2\CCC[C@]3(C)[C@@H]([C@H](C)/C=C/[C@@H](O)C4CC4)CC[C@@H]23)C[C@@H](O)C[C@@H]1O`, the Potency is 29.8 µM (active).

Consider `CCC(Cl)CCC(Cl)C(Cl)CC(Cl)C(Cl)C(Cl)CCl` (configuration not stated), for which the Potency entry is “inactive”. Turning to `O=C(OCCCCCCOC(=O)c1ccccc1)c1ccccc1`, the Potency entry is “inactive”. Still for that read-out and setting: the value for `COc1ccc(-c2nc3ccc(C4=NNC(=O)CC4C)cc3[nH]2)cc1` (configuration not stated) was 29.8 µM (active); that for `CN(C)CCOC(c1ccccc1)c1ccc(Br)cc1` (configuration not stated) was “inactive”. As for `CN(C)CCCN1c2ccccc2Sc2ccccc21`, the Potency entry was “inactive”. Still for that read-out and setting: the value for `CCN(CC)c1ccc(C(=C2C=CC(=[N+](CC)CC)C=C2)c2cc(S(=O)(=O)O)ccc2S(=O)(=O)[O-])cc1` was “inactive”.

These data come from PubChem BioAssay (Tox21).
